Measurements as given in PubChem BioAssay (NCI).
The panel holds about 79,000 compounds, 15% with a hit somewhere; the sample as a whole holds those more often. No stated cut-off is given here; in the data, active means growth inhibition above about 70%; inactive means the rest.

Tests used:
[1] = NCI Yeast Anticancer Drug Screen. Data for the rad50 strain (AID 155);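 further: 0% = growth of vehicle-only cultures of the same strain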; settings: S. cerevisiae rad50 strain growth inhibition; at 50.0 µM; stronger effect = higher value
Summary of the method: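 Growth of the mutant yeast was measured after compound exposure and referenced to vehicle-treated cultures.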

[2] = NCI Yeast Anticancer Drug Screen. Data for the mec2-1 strain (AID 157); settings: S. cerevisiae mec2-1 strain, at 50.0 µM, stronger effect = higher value
Summary of the method: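 Using mec2-1 yeast: add compound, measure growth, express inhibition versus vehicle-treated cultures.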

[3] = NCI Yeast Anticancer Drug Screen. Data for the sgs1 mgt1 strain (AID 161);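 further: 0% = growth of cultures given vehicle only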; settings: S. cerevisiae sgs1 mgt1 strain, at 50.0 µM, stronger effect = higher value
Summary of the method: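 Growth of a repair-deficient yeast mutant was monitored after compound treatment and expressed as inhibition relative to vehicle-treated cultures.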

[4] = NCI Yeast Anticancer Drug Screen. Data for the cln2 rad14 strain (AID 165);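 further: 0% = growth equal to vehicle treated cultures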; settings: S. cerevisiae cln2 rad14 strain, at 50.0 µM, stronger effect = higher value
Summary of the method: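 Yeast strain cln2 rad14, bearing defects in cell cycle control and DNA repair, serves as the test system; values reflect growth inhibition compared with vehicle.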

[5] = NCI Yeast Anticancer Drug Screen. Data for the bub3 strain (AID 167); settings: S. cerevisiae bub3 mutant strain, at 50.0 µM, stronger effect = higher value
Summary of the method: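 Whole-cell yeast assay. The mutant strain was incubated with compounds, and growth inhibition was determined by comparison with vehicle-treated cells.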

[6] = NCI Yeast Anticancer Drug Screen. Data for the mlh1 rad18 strain (AID 175); settings: S. cerevisiae mlh1 rad18 strain growth inhibition; at 50.0 µM; stronger effect = higher value
Summary of the method: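 Steps: expose repair-defective yeast to compound; measure growth; express inhibition against vehicle-treated controls.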

Measured: growth inhibition

O=c1ccn2cnc3c(ncn3C3OC(CO)C(O)C3O)c2n1 (stereo unspecified)
inactive: [1] 4.8% | [2] 9% | [3] 10.2% | [4] 7.2% | [5] -10.9% | [6] 9.85%

CN=C(Nc1cccc(C(F)(F)F)c1)SCc1ccc(N=C=S)cc1
inactive: [1] 9.7% | [2] 28.3% | [3] 60% | [4] 10.2% | [5] 38.8% | [6] 38.5%

Cc1cccc(NN)c1
inactive: [1] 59.6% | [2] 32.1% | [3] 7.45% | [4] 30% | [5] 23.3% | [6] 32.9%

CC1=C/C(=N/NS(=O)(=O)c2ccc(C)cc2)CC(C)(C)C1
inactive: [1] 27.6% | [2] -3.25% | [3] 11.8% | [4] -22.3% | [5] 4.1% | [6] 13.2%

NCCOc1ccccn1
inactive: [1] -1.7% | [2] -10.8% | [3] -0.6% | [4] -10.7% | [5] 1% | [6] -1.9%

Cc1ccc(/C(O)=C/c2nc3ccccc3oc2=O)cc1
inactive: [1] 20.2% | [2] 35.4% | [3] -7.5% | [4] -18.7% | [5] 25.9% | [6] 0.85%

O=C1NC(=S)N/C1=C\c1cccs1
inactive: [1] -20.6% | [2] -7.25% | [3] 15.4% | [4] -19.9% | [5] -7.35% | [6] -44.6%

CC(C)OP(=O)(OC(C)C)/C(F)=N/Nc1ccc([N+](=O)[O-])cc1
inactive: [1] 36% | [2] 11.3% | [3] 23.1% | [4] -3.85% | [5] -6.15% | [6] 6.25%

NC(Cc1cccc([N+](=O)[O-])c1)C(=O)O (stereo unspecified)
inactive: [1] -57.8% | [2] -29.5% | [3] -35.2% | [4] -48.3% | [5] 13.3% | [6] -3.8%

O=c1cccc2c3ccccc3ccn12
inactive: [1] 22.9% | [2] 7% | [3] 15.3% | [4] 12.3% | [5] 15.3% | [6] 13.5%

CCCCCOS(=O)(=O)O
inactive: [1] -0.3% | [2] 4.3% | [3] -0.6% | [4] -11% | [5] -0.25% | [6] 5.3%

CC(=O)NCCSC(=O)CCCCCCCCC(=O)SCCNC(C)=O
inactive: [1] 11.8% | [2] -0.25% | [3] 27.2% | [4] 22.1% | [5] 6.55% | [6] 6.5%

c1cc[n+](Cc2ccc3ccccc3n2)cc1
inactive: [1] -0.95% | [2] -5.5% | [3] -5.85% | [4] -27.4% | [5] -2.2% | [6] 28.9%

Cc1ccc(/C=N/NS(=O)(=O)c2ccc(/C=C3\NC(=O)NC3=O)cc2)cc1
inactive: [1] -16.8% | [2] -6.1% | [3] -31.4% | [4] -6.55% | [5] -41.2% | [6] 1.75%

CCOC(=O)c1c(C)c(C)cc(C)c1C
inactive: [1] -4.75% | [2] -7.6% | [3] -5.45% | [4] 6.15% | [5] 2.3% | [6] -10.8%

S=C(SCc1c(Cl)cccc1Cl)N1CCSCC1
inactive: [1] -13.9% | [2] -14.2% | [3] 23.1% | [4] -6.85% | [5] 53% | [6] 0.6%

C=C(C(C)C)C1CC1
inactive: [1] 0.25% | [2] -18.2% | [3] -4.25% | [4] 3.5% | [5] -2.6% | [6] -11.8%

COCCCN1COCC(COc2ccc(Cl)cc2)OC1 (stereo unspecified)
inactive: [1] -17.9% | [2] -35% | [3] -32.2% | [4] -23.2% | [5] -36.6% | [6] -27.9%

COC1=C(C#N)C(c2ccccc2)CC(N)=N1 (stereo unspecified)
inactive: [1] 1.55% | [2] -11.1% | [3] -10.1% | [4] 2.1% | [5] -1% | [6] 20.4%

C=C1CCc2occ(C)c2C2C1C1=C(CC(C)C1=O)C1OC12C (stereo unspecified)
inactive: [1] 14.9% | [2] 11.1% | [3] -2.75% | [4] -22.8% | [5] 12.4% | [6] 10.2%

O=C(NCCCCCCCCNC(=O)c1cccc2ccccc12)c1cccc2ccccc12
inactive: [1] 14.2% | [2] 25% | [3] 2.8% | [4] -9.25% | [5] -10.4% | [6] 16.8%

Cn1cnc2nc(N)[nH]c(=O)c21
inactive: [1] 37.2% | [2] 6.45% | [3] 2.5% | [4] -14.4% | [5] -0.95% | [6] 13.7%

CC(=O)Nc1ccc(S(=O)(=O)N/N=C\CC(C)C)cc1
inactive: [1] -19.4% | [2] -14.2% | [3] -26.2% | [4] -6.95% | [5] -46% | [6] -27.2%

O=C(NC(=O)c1cc(-c2ccccc2)n[nH]1)c1ccccc1
inactive: [1] -71.5% | [2] -10.1% | [3] -14.4% | [4] -6.3% | [5] -20.4% | [6] -10.8%

CCC(=O)OC1(c2ccccc2)C(CN(C)C)CCCC1CN(C)C (stereo unspecified)
inactive: [1] -11.2% | [2] -17.6% | [3] -22.2% | [4] -47.9% | [5] 2.85% | [6] -14.9%

CC(=O)Nc1ccc(SC#N)c2c(NC(C)=O)cccc12
inactive: [1] 44.6% | [2] 27.5% | [3] 56.5% | [4] 27.6% | [5] 30.4% | [6] 47.7%

C#CCN1CCCC1
inactive: [1] -9.4% | [2] -4.35% | [3] -11% | [4] 22.1% | [5] 27.7% | [6] 10.2%

COc1cc(OC2OC(CO)C(O)C(O)C2O)c2c(O)c3c(=O)cc(C)oc3cc2c1 (stereo unspecified)
inactive: [1] 12.8% | [2] 19.4% | [3] 2.05% | [4] 20.7% | [5] 2.55% | [6] 3.8%

c1ccc(N2CCSCC2)cc1
inactive: [1] 2.95% | [2] -5.45% | [3] -21.9% | [4] -6.25% | [5] 0.3% | [6] -7.15%

CCCN(CCC)S(=O)(=O)c1ccc(NC(=O)OC(CC)c2ccco2)cc1 (stereo unspecified)
inactive: [1] 27.8% | [2] -3.8% | [3] 8% | [4] 7.85% | [5] -5.5% | [6] 8.8%

CCOC1(NC(=O)N(C)C)C2CCCC21 (stereo unspecified)
inactive: [1] 3.4% | [2] -4.15% | [3] -0.1% | [4] -29.9% | [5] 2.1% | [6] -6.5%

CCCCCCCCCCCCCCCOc1cc(OC)ccc1-c1nnc(SC)s1
inactive: [1] -15.2% | [2] -15.6% | [3] -24.1% | [4] -3.05% | [5] -11.5% | [6] -5.7%

CC(=NNC(=S)Nc1ccc(C)cc1)c1cccc(C(C)=NNC(=S)Nc2ccc(C)cc2)n1
inactive: [1] 35.5% | [2] 14.1% | [3] 36.8% | [4] 17.4% | [5] 12.4% | [6] 23.8%

N[n+]1ccccc1
inactive: [1] -9.45% | [2] -6.85% | [3] -9.1% | [4] -37.4% | [5] -4.65% | [6] -2.6%

O=[N+]([O-])c1nc(-[n+]2ccccc2)[n-]c1Br
inactive: [1] 4.65% | [2] -1.05% | [3] -1.9% | [4] -49.9% | [5] 4.1% | [6] 8.8%

C/C(=N/O)c1ccc[nH]1
inactive: [1] -3.6% | [2] 9% | [3] -5.5% | [4] 20.1% | [5] 13.2% | [6] 0.3%

CCCCNc1nnc(N)s1
inactive: [1] 4.65% | [2] -24.2% | [3] -10.3% | [4] -34.5% | [5] -2.2% | [6] -27.9%

CC(=O)Oc1c(Br)cc(C(=O)c2ccccc2C(=O)c2cc(Br)c(OC(C)=O)c(Br)c2)cc1Br
inactive: [1] 13.9% | [2] 25.5% | [3] 21.6% | [4] -16.3% | [5] 11.9% | [6] 13.7%

CCOc1cc2c(cc1O)/C(=N\O)C[C@@H]1[C@@H]2CC[C@]2(C)[C@@H](O)CC[C@@H]12
inactive: [1] 31.6% | [2] 13% | [3] 57.2% | [4] 20.6% | [5] 24.2% | [6] -9.15%

COc1ccc(CCN(C)C(c2ccccc2)c2ccccc2)cc1OC
inactive: [1] -2.8% | [2] -6.65% | [3] 10.9% | [4] 3.75% | [5] 4.75% | [6] 3.3%

COc1ccc(-c2cc(=O)cc(C(N)=O)o2)cc1
inactive: [1] -1.1% | [2] -1% | [3] 4.6% | [4] -13.8% | [5] 11.2% | [6] 17.2%
